Autofluor counter = compound fluorescence in toxin protease inhibitor counterscreen; compound autofluorescence counterscreen, microsphere flow cytometry; hits give high values; fluorescence intensity (concentration not given with the values); 360,000 compounds, 3.1% hits; in the data active = fluorescence intensity above about 16000; inconclusive = no clear call, values can overlap the other calls
MazF activator = activators of E. coli MazEF toxin-antitoxin RNase, primary screen, biochemical, fluorescence, uHTS; activation, % at 20 µM; AID 504720, 2011; 350,000 compounds, 0.32% hits; FAM/BHQ RNA-DNA oligo cleavage fluorescence, 5 h; Endoribonuclease toxin MazF (Escherichia coli (strain K12)), P0AE70; in the data active = activation above about 50%
Target sequence (P0AE70 whole entry, looked up): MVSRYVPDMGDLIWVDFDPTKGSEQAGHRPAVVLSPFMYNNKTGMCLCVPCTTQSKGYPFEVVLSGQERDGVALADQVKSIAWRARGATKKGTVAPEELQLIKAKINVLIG
Anthrax LF prot = Bacillus anthracis LF protease inhibitors, primary screen, biochemical, multiplex microsphere, MLPCN library; inhibition, % at 10 µM; 360,000 compounds, 0.12% hits; AID 588501, 2011; multiplex microsphere protease cleavage assay; Lethal factor (Bacillus anthracis), P15917; note: plate controls were buffer without enzyme for full effect and enzyme alone for no effect
BoNT A protease = BoNT/A light chain protease inhibitors, primary screen, biochemical, flow cytometry, MLPCN library; Botulinum neurotoxin type A light chain protease (Clostridium botulinum A str. ATCC 3502); multiplex microsphere protease substrate cleavage; inhibition, % at 10 µM; 360,000 compounds, 0.17% hits; AID 588499, 2011; note: plate controls were buffer without enzyme for full effect and enzyme alone for no effect
BoNT F protease = BoNT/F light chain protease inhibitors, primary screen, biochemical, flow cytometry, MLPCN library; Botulinum neurotoxin type F light chain protease (Clostridium botulinum); Multiplex microsphere protease cleavage assay; inhibition, % at 10 µM; 360,000 compounds, 0.22% hits; in the data active = inhibition above about 35%, passing the limit was not always enough; inconclusive = no clear call, values can overlap the other calls; note: plate controls were buffer without enzyme for full effect and enzyme alone for no effect
* hit, by the source's call; ? = inconclusive; . = no result given. This is a sample that favours compounds with a hit; in the whole collection about 3.7% have one here. Cut-off read from the data, not from the text of the source, unless noted: active = inhibition above about 30%; inconclusive = no clear call, values can overlap the other calls; inactive = below that.

SMILES	Autofluor counter	MazF activator	Anthrax LF prot	BoNT A protease	BoNT F protease
Cc1cccc(NC(=O)NCc2ccc3c(c2)OCO3)c1	?	.	-4	-1	-4
Cn1c(SCC(=O)NCc2ccc3c(c2)OCO3)nnc1-c1c[nH]c2ccccc12	16863*	3	-2	?	-5
CC1(C)NC(=O)N(CCCCOc2ccc(Br)cc2Cl)C1=O	?	-3	2	-4	-16
CC(C)Oc1cccc(NC(=O)C2(C)CCCN2C(=O)C(C)C)c1 (stereo not drawn)	3785	.	4	0	-5
COc1ccc(-c2cc(C(=O)Nc3cccc(C(C)=O)c3)no2)cc1	19306*	5	2	1	1
CCOC(=O)c1c(C)c(C(=O)N(C)C2CCCCC2)c(C)n1C	11136	4	-2	-1	4
CCCc1cc(N2CCCC(C(=O)Nc3cc(Cl)ccc3OC)C2)n2ncnc2n1 (stereo not drawn)	16461*	4	1	?	0
Cc1[nH]nc2c(=S)[nH]c(=O)[nH]c12	3357	8	-6	0	0
O=C(Nc1cccc(OC(F)(F)F)c1)[C@@H]1O[C@H](CO)[C@H](O)[C@H](O)[C@H]1O	3347	.	4	0	1
Cc1c(C(=O)NC2=NCCS2)oc2ccccc12	21128*	-11	-1	-1	-12
O=C1NC[C@H](CCCCN2C[C@H](Cc3ccc(O)cc3)N(Cc3ccccc3)C(=O)C2=O)N(CCc2ccc(O)cc2)C1=O	5138	.	-2	0	1
N/C(COc1cccc(C(F)(F)F)c1)=N\NC(=O)c1cccnc1Oc1ccccc1	3389	3	-2	0	15
CCOC(=O)c1oc2nc(CC(C)C)c3c(c2c1N)CCC3	20183*	8	-3	-1	2
Cc1cc(C)n(-c2nc3ccccc3nc2Nc2ccc3[nH]c(=O)[nH]c3c2)n1	9515	234*	1	-1	1
CCCCCc1ccc(CC(=O)O)cc1	25330*	1	-6	?	-5
CCCCCNC(=O)CCCCn1c(=O)[nH]c2cc(OCC)c(OCC)cc2c1=O	4282	-1	1	-1	-8
COc1ccc(OCC(=O)NCc2ccc(Cl)cc2)cc1	3505	2	11	-3	-10
CC(C)COC(=O)N(C)C[C@@H]1OCc2cnnn2CCCC(=O)N([C@H](C)CO)C[C@@H]1C	2845	5	-7	0	-6
O=C(c1ccco1)N1CCN(c2nc(C(F)(F)F)nc3c2nnn3Cc2ccccc2)CC1	24937*	-3	-6	-3	-7
CCS(=O)(=O)c1ccc2oc(SCC(=O)NCCc3ccccc3)nc2c1	3352	2	0	0	0
O=C(NCc1ccc(Cl)cc1)c1cc(-c2cccs2)on1	16902*	-1	-8	7	6
Cc1ccccc1OCc1nnc(SCC(=O)NCc2ccccc2)n1C	3884	-4	3	0	1
C=CCn1c(SCC(=O)Nc2ccc3c(c2)OCO3)nnc1-c1cc(Br)ccc1O	24540*	3	-4	-1	-6
C=CCn1c(SCc2cccc(OC)c2)nnc1-c1ccncc1	3306	7	12	-4	?
CCOC(=O)C1=C(CC)OC(N)=C(C#N)C1c1ccc(OC)c(C)c1OC (stereo not drawn)	2513	-7	-1	-2	-12
SMILES	Autofluor counter	MazF activator	Anthrax LF prot	BoNT A protease	BoNT F protease
Cc1c(Cl)cccc1N1C(=O)c2ccccc2C1=O	25160*	14	-4	?	-7
COc1ccccc1C(=O)N1CCC(C(=O)c2ccc(F)cc2)CC1	19021*	-9	-21	4	3
Cn1c(SCC(=O)NC2CCCCC2)nnc1C(F)(F)F	3691	5	-6	1	4
Cc1cc(F)ccc1-c1cc(C(=O)NC2CCCCC2)[nH]n1	2938	.	4	0	1
Cc1ccc(/C=C2/SC(=S)N(C3CCCCC3)C2=O)o1	3828	7	24	39*	26
CC(C)(C)c1ccc(-n2ncc3c2CCCC3NC(=O)c2ccco2)cc1 (stereo not drawn)	3735	3	1	0	-4
CC(C#N)Sc1ccc(S(=O)(=O)N(C)C2CCCCC2)cn1 (stereo not drawn)	3836	0	1	0	1
Cc1ccc(N2C(N)=C(C#N)C(c3cccs3)C3=C2CC(C)(C)CC3=O)cc1 (stereo not drawn)	23727*	5	-2	?	-1
O=c1ncn(-c2cccc(F)c2)c2ncccc12	19821*	2	0	?	1
O=C(CCN1C(=O)c2ccc(Br)cc2C1=O)NC1CCCCC1	5555	7	-4	1	-4
O=[N+]([O-])/C=C\c1ccc(N2CCCC2)c(F)c1	9527	-7	32*	60*	21
CN(C(=O)CSc1nnc(C2CC2)n1-c1ccccc1)C1CCS(=O)(=O)C1 (stereo not drawn)	2823	4	2	-1	-3
CC1CCC/C(=C\Nc2ccc3c(c2)OCO3)C1=O (stereo not drawn)	22454*	-11	-6	0	-11
CC(C(=O)N1CCC(C(N)=O)CC1)N(c1ccc(Oc2ccccc2)cc1)S(C)(=O)=O (stereo not drawn)	20200*	-9	0	1	1
CCCOc1ccc(-c2nc(=S)[nH][nH]2)cc1	22693*	6	-3	?	-1
COC(=O)C1CSc2[nH]c(=O)sc2C1c1ccccc1 (stereo not drawn)	23079*	-7	-1	0	0
COc1cc(-c2nc(-c3ccccc3)c(-c3cccs3)[nH]2)cc(OC)c1O	24448*	15	0	-1	-2
CCCCC(c1nc2ccccc2[nH]1)n1c(-c2ccccc2)nc2cc(C)c(C)cc21 (stereo not drawn)	6080	.	0	-2	-19
Cc1cc(NC(=O)Cc2ccccc2)c2ccccc2n1	4658	0	2	0	-4
Cc1[nH]n(-c2ccccc2)c(=O)c1C1(C(F)(F)F)C(=O)N(c2ccccc2)C2=C1C(=O)CC(C)(C)C2 (stereo not drawn)	23155*	5	-2	?	2
CC1CC(=O)N(CC(=O)Nc2ccc3c(c2)OCO3)c2ccccc2S1 (stereo not drawn)	17388*	5	-5	-4	-6
Cc1cc2c(=O)[nH]c(N)nc2[nH]1	4074	-16	2	0	3
CC(C)CN1C(=O)C(=O)N(CC(=O)NCCCc2ccccc2)C1=O	3862	7	-1	0	7
